The values that follow come from PubChem BioAssay.

Records with an inconclusive call do not appear. Calls of active or inactive are those of the source.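 How the source made its calls, unless noted: active means binding below the plate cutoff, the plate median minus 3 SD, with a reading above zero; inconclusive means below the plate cutoff but reading exactly zero; inactive means the rest.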

By inhibition is commonly meant the change of the read-out against control, counted positive when it falls.

Test [1] in a line: rapamycin-like changes in RPL19A-GFP expression – cell-based, S. cerevisiae, multiplex flow cytometry, primary screen (AID 1862; in the data active means percent of DMSO control GFP below about 86%;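 further: lower values mimic rapamycin by blocking the RPL19A rise seen in DMSO cells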). The note with it: S. cerevisiae RPL19A-GFP strain, flow cytometry fluorescence, 3 h; at 10 µM; stronger effect = lower value. (In general: Flow cytometry measures light scatter and fluorescence of single cells or particles in a stream.)
The nature of test [2]: TOR pathway GLN3 branch reporter MEP2-GFP changes – S. cerevisiae, multiplex flow cytometry, primary screen (AID 1867;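 active means GFP response, as percent of the DMSO control, above the screen-wide mean plus 3 SD, about 139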;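 further: median GFP channel fluorescence of barcode-gated MEP2-GFP cells measured by flow cytometry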). The conditions noted are these: S. cerevisiae MEP2-GFP strain, 3 h, at 10 µM, stronger effect = higher value, 100% means same as DMSO wells.
Test [3] is described as follows: TOR pathway RTG branch CIT2 reporter changes – S. cerevisiae, GFP fusion, multiplex flow cytometry, primary screen (AID 1870;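 active means percent response above a set limit, the screen-wide mean plus 3 SD, cut at about 130% in these data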;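 further: barcoded CIT2-GFP strain pooled with four other GFP strains with rapamycin as positive control; median GFP fluorescence per well over plate mean of DMSO wells so 100% = DMSO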). The conditions noted are these: S. cerevisiae CIT2-GFP expression, 3 h, at 10 µM, stronger effect = higher value.
Test [4] in a line: TOR pathway LAP4-GFP level changes – S. cerevisiae, multiplex flow cytometry, primary screen (AID 1873;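 active means GFP signal, as percent of the solvent control, above the screen mean plus 3 SD, about 149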). The note with it: S. cerevisiae LAP4-GFP expression, 3 h, at 10 µM, stronger effect = higher value.
The nature of test [5]: yeast AGP1-GFP level changes, GLN3 branch – cell-based, multiplex flow cytometry, S. cerevisiae, primary screen (AID 1887;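 active means GFP signal above the screen-wide mean plus 3 SD, that is over about 124.5% of the solvent control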;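 further: AGP1-GFP fusion strain of S. cerevisiae within a five-strain barcoded multiplex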). The conditions noted are these: 3 h, at 10 µM, stronger effect = higher value.
Test [6] in a line: reduced mouse 2C T cell binding to pMHC/ICAM-1 vesicles – MLPCN validation set, flow cytometry, LFA-1/ICAM-1 modulator project, pilot screen (AID 2523;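 active means response below a set limit, under 55% cells CD8-positive and vesicle-bound, and CD8 cells' 90th-percentile brightness under 279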;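 on vesicle binding response: mean PE anti-B7-1 fluorescence of CD8+ cells relative to row control; 100% = QL9-loaded vesicles with DMSO vehicle in the same plate row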). The note with it: 2C mouse CD8+ T cells, at 7 µM, stronger effect = lower value; double positive events: measured here: CD8+/vesicle+ event percentage.
Test [7] deals with Integrin beta-1 (Homo sapiens) + Integrin alpha-4 (Homo sapiens) (UniProt P13612+P05556). The experiment in a line: alpha4beta1 integrin LIBS antibody binding reduction – U937 cells, HUTS-21 mAb, flow cytometry, validation set, VLA-4 allosteric modulator project, pilot screen (AID 2674;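 active means inhibition above 50%, about 3 SD of the validation set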;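 further: antibody binding induced by the VLA-4 ligand LDV present at three times its Kd; 0% = LDV ligand with antibody and no compound and 100% = antibody without LDV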). The conditions noted are these: HUTS-21 LIBS mAb binding, at 6.7 µM, stronger effect = higher value, binding induced by LDV ligand.

Test [8] is described as follows: calorie-restriction mimetic ROS inhibitors, yeast – validation compound set, pilot screen (AID 2706;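 active means superoxide response below 65% of plate, a cut near 3 SD across the whole screen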;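 further: yeast exposed to compound for one week at 30 degrees C before staining; 100% = mean of all compound wells on the same plate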). The note with it: S. cerevisiae aging, superoxide DHE fluorescence; at 10 µM, stronger effect = lower value.
Test [9] addresses Beta-adrenergic receptor kinase 1 (Homo sapiens) (UniProt P25098). The experiment in a line: GRK2 binders displacing RNA aptamer, biochemical, validation, human GRK2, bead flow cytometry (AID 488806;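 active means aptamer binding inhibition above 30%, about 3 SD of noise from non-fluorescent compounds; inactive means inhibition at or below 30%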). The conditions noted are these: bead-bound GRK2, FAM-aptamer displacement, at 10 µM, stronger effect = higher value.
For test [10], the target named is AP-2 complex subunit beta (Homo sapiens) (UniProt P63010). The experiment in a line: beta-arrestin/AP2 interaction blockers – biochemical, validation set, GST-AP2 beads, flow cytometry, pilot screen (AID 504541;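 active means inhibition above 54%, about 3 SD of non-fluorescent compounds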;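 further: AP2 carries R879A mutation and is captured from E. coli lysate; bead-bound FITC arrestin peptide fluorescence measuring arrestin peptide binding to AP2; 0% = DMSO wells and 100% = excess unlabeled arrestin peptide control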). The note with it: FITC arrestin peptide, at 10 µM, stronger effect = higher value, AP2 beta2 appendage fragment, R879A mutant.
Test [11] can be described thus: cytosolic pH regulators acting via V-ATPase – S. cerevisiae, pHLuorin, HTS validation (AID 504600; in the data active means response above about 15%;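 further: plate controls were DMSO for no effect and reference compound for full effect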). The conditions noted are these: V-ATPase proton transport, at 10 µM, stronger effect = higher value.
The test system of test [12] is anti-desmoglein-3 scFv antibody binding to human DSG3. The experiment in a line: blockers of pathogenic pemphigus antibody–desmoglein-3 binding – biochemical, validation compound set, bead-based, flow cytometry, pilot screen (AID 588368).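 Further: signal is the median channel fluorescence of bead-bound GFP antibody.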 The conditions noted are these: Protein G beads, DSG3-Fc, scFv-GFP binding, at 10 µM, stronger effect = lower value.
Test [13] in a line: Nile Red efflux blockade in pump-expressing yeast – validation compound set, multiplex, phenotypic, pilot screen (AID 588506;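 active means efflux inhibition above 0.42, the validation set average plus 4 SD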;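 further: Nile Red retained in cells so higher fluorescence means more efflux inhibition; 0 = negative control wells and 1 = enniatin B 25 µM full block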). The conditions noted are these: S. cerevisiae pump-expressing triplex, Nile Red efflux flow cytometry; at 10 µM; stronger effect = higher value; the pumps come from Candida albicans.
For test [14], the target named is ATP-binding cassette sub-family B member 6 (Homo sapiens) (UniProt Q9NP58). The experiment in a line: blockers of ABCB6-driven porphyrin uptake – K562-ABCB6 cells, flow cytometry, validation set, pilot screen (AID 588550;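 active means inhibition above the screen-wide mean plus 3 SD, about 51%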;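 further: 0% = DMSO wells and 100% = benzethonium chloride 70 µM positive control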). The conditions noted are these: K562-ABCB6 porphyrin accumulation, 1 h, at 10 µM, stronger effect = higher value.
Test [15] is described as follows: AML differentiation inducers, ER-HoxA9 marrow cells – cell-based, GFP/MAC1 double positive, flow cytometry, validation set, primary screen (AID 588685;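 active means differentiation response of at least 50%, scaled between solvent and reference control, from cells with both markers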;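 further: compound exposure lasts four days before antibody staining and flow analysis; 0% = DMSO wells and 100% = 5 µM fulvestrant positive control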). The note with it: stronger effect = higher value, normalized: vehicle 0, fulvestrant 100.

Sequence of ATP-binding cassette sub-family B member 6 (Homo sapiens) (Q9NP58 whole entry, looked up): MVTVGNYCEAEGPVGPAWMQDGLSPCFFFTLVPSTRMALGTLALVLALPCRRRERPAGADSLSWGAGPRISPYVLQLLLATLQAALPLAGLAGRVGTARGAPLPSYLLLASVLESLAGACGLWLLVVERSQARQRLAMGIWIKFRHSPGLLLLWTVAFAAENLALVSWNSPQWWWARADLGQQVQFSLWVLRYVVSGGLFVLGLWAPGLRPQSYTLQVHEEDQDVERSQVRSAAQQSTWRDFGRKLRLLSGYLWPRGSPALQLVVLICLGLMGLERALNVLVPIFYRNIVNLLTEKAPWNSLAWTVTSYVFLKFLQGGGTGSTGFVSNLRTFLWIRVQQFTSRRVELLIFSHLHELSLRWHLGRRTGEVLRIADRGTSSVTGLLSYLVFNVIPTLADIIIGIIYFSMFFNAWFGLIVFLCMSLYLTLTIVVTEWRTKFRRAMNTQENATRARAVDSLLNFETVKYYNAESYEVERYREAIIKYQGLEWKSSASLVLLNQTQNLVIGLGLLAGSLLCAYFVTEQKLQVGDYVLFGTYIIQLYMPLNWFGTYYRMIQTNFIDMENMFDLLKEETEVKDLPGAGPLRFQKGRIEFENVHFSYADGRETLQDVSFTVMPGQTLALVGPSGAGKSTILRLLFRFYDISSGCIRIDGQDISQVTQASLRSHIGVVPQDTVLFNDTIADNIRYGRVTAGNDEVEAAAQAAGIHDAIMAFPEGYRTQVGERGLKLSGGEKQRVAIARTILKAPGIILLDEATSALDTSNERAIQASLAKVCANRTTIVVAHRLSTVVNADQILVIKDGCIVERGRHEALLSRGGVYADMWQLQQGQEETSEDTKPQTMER
Sequence of Integrin beta-1 (Homo sapiens) + Integrin alpha-4 (Homo sapiens) (P05556 whole entry, looked up): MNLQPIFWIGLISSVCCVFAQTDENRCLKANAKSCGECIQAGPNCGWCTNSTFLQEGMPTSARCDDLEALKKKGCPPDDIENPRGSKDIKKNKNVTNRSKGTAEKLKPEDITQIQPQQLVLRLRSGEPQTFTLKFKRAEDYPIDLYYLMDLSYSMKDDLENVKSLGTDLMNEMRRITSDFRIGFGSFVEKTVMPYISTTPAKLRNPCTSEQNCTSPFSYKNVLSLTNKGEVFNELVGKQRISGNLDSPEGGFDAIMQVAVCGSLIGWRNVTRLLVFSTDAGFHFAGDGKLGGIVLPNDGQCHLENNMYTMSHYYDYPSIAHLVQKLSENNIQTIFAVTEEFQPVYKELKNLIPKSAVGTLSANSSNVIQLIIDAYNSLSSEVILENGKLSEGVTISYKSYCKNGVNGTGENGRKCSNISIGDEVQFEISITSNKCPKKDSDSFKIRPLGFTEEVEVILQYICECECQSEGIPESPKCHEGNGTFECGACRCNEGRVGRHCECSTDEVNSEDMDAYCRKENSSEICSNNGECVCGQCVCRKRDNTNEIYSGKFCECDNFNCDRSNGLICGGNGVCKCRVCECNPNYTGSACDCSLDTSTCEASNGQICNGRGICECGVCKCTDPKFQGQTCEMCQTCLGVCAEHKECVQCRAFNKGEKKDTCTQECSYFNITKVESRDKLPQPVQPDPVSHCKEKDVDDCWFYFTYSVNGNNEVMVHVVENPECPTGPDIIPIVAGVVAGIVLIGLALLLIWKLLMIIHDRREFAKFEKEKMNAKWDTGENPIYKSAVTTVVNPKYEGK
Sequence of Integrin beta-1 (Homo sapiens) + Integrin alpha-4 (Homo sapiens) (P13612 whole entry, looked up): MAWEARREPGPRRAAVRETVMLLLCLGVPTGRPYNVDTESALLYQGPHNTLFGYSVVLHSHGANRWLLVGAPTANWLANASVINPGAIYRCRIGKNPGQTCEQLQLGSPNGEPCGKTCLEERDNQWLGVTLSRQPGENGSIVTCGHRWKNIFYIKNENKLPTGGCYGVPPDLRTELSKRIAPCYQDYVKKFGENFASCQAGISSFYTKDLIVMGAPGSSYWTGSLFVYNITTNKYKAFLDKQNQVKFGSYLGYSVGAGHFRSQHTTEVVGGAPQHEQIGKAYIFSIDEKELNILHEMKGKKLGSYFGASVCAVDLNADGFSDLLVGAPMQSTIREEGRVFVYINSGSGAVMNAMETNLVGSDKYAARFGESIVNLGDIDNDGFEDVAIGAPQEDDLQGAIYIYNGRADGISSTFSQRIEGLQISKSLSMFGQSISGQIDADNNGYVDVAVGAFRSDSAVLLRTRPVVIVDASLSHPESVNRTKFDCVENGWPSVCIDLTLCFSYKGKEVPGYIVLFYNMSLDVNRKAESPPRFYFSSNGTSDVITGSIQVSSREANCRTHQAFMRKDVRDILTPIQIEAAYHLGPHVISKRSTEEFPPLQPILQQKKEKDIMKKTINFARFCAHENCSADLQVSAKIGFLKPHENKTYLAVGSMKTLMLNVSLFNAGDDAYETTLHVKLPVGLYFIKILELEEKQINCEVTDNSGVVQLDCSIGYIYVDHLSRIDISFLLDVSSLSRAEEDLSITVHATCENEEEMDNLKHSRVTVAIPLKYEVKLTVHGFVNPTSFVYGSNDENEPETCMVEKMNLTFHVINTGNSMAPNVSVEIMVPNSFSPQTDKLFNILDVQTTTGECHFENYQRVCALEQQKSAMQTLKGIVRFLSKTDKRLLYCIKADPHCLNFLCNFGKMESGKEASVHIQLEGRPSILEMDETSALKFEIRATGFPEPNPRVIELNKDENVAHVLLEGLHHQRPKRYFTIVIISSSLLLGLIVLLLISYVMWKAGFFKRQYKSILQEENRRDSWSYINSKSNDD
Sequence of AP-2 complex subunit beta (Homo sapiens) (P63010 whole entry, looked up, the tested form may be a part, one chain of several): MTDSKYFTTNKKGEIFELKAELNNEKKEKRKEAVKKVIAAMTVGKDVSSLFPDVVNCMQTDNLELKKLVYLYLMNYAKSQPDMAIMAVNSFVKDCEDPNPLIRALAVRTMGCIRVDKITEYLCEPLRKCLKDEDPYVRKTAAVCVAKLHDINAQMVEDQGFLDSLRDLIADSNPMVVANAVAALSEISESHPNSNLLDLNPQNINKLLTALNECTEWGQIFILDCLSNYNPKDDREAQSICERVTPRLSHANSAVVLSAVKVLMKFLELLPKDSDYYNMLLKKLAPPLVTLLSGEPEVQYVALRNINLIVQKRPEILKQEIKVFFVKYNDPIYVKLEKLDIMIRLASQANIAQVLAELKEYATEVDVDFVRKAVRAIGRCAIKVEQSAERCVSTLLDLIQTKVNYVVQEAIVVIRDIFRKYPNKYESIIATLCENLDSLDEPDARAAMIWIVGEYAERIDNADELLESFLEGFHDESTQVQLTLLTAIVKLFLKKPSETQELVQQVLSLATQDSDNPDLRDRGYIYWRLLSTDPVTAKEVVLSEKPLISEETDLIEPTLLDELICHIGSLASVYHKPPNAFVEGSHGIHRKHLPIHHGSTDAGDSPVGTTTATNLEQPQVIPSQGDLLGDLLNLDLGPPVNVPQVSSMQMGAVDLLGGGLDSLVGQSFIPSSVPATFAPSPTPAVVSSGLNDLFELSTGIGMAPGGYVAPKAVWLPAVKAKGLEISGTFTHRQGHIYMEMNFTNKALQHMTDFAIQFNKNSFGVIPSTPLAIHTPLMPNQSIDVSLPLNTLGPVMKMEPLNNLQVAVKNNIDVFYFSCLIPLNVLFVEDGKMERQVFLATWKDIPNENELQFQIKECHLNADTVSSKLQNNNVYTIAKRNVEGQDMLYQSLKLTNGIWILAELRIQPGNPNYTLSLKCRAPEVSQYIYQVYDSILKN
Sequence of Beta-adrenergic receptor kinase 1 (Homo sapiens) (P25098 whole entry, looked up): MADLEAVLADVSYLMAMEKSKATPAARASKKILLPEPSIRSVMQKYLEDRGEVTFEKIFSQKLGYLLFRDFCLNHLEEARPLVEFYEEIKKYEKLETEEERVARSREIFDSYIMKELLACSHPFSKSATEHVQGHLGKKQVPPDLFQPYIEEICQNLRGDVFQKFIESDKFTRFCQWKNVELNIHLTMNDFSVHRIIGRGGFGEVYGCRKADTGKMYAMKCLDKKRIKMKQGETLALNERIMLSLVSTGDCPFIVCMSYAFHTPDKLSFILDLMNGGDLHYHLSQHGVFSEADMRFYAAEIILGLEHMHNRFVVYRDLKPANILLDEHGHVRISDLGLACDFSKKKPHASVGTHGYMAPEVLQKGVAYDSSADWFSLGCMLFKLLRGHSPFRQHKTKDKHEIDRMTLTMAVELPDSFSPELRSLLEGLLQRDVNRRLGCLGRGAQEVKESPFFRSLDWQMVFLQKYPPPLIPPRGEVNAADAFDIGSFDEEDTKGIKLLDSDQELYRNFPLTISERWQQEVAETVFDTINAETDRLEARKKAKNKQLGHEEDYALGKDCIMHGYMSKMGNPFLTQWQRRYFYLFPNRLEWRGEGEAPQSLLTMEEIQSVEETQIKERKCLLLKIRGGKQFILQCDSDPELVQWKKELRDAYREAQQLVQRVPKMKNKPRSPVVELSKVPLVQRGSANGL

For `CC(=O)O[C@H]1C(=O)[C@@]2(C)[C@H]([C@H](OC(=O)c3ccccc3)[C@]3(O)C[C@H](OC(=O)[C@H](O)C(NC(=O)c4ccccc4)c4ccccc4)C(C)=C1C3(C)C)[C@]1(OC(C)=O)CO[C@@H]1C[C@@H]2O` (stereo not given in full), in test [1], the percent of DMSO control GFP was 106% (inactive). Further, the results for the GFP response vs DMSO in [2] and in test [4] were 99.9% (inactive) and 90.3% (inactive), respectively. In addition, the percent response of DMSO control in test [3] was 103% (inactive). For the same compound, the GFP response, % of DMSO in [5] was 97.3% (inactive). In addition, in [6], the double positive events came out at 55.6%. Besides, in test [6], the vesicle binding response is 162% (inactive). In addition, the inhibition in test [7] is 5.36% (inactive); in test [10], 2.22% (inactive); in test [14] it was 7% (inactive). The superoxide response (% of plate) in test [8] was 99% (inactive). Moreover, the aptamer binding inhibition in test [9] is 3% (inactive). Besides, the response in [11] is -2.34% (inactive). For the same compound, the binding (% of control) in test [12] is 94.6% (inactive). Also, the efflux inhibition (fraction of control) in test [13] is 0.63 (active). Further, the differentiation response in test [15] is 9.49% (inactive).

Regarding `CC1(C)OC2OC(C(=O)N/N=C/c3ccccc3F)C3OC(C)(C)OC3C2O1` (stereo not given), the percent of DMSO control GFP in test [1] was 100% (inactive). Further, the GFP response vs DMSO in test [2] is 106% (inactive); in test [4], 101% (inactive). Besides, the percent response of DMSO control in test [3] was 97.9% (inactive). Besides, the GFP response, % of DMSO in [5] was 101% (inactive). In test [6], this compound gave a double positive events of 53.1%. Also, the vesicle binding response in test [6] was 164% (inactive). Further, the results for the inhibition in test [7], in test [10] and in [14] were 12.8% (inactive), 0.54% (inactive) and 9% (inactive), respectively. The superoxide response (% of plate) in [8] was 103% (inactive). In addition, the aptamer binding inhibition in test [9] was 1% (inactive). In addition, in [11], the response is 1.25% (inactive). Moreover, the binding (% of control) in test [12] was 96.5% (inactive). Moreover, in test [13], the efflux inhibition (fraction of control) was 0.52 (active). For the same compound, the differentiation response in [15] is -13.1% (inactive).

With `Cn1nc(-c2ccccn2)nc2c(=O)n(C)c(=O)nc1-2`, the percent of DMSO control GFP in [1] was 103% (inactive). The results for the GFP response vs DMSO in [2] and in test [4] were 98.9% (inactive) and 105% (inactive), respectively. Besides, in test [3], the percent response of DMSO control is 110% (inactive). The GFP response, % of DMSO in test [5] was 105% (inactive). In addition, the double positive events in [6] turned out to be 59.4%. Moreover, the vesicle binding response in test [6] is 165% (inactive). Further, the inhibition in test [7] was -40.4% (inactive); in test [10], 17.4% (inactive); in [14] it was -1% (inactive). In test [8], the superoxide response (% of plate) is 107% (inactive). Further, the aptamer binding inhibition in test [9] is 61% (active). Besides, the response in test [11] was -11.7% (inactive). In test [12], the binding (% of control) is 94.9% (inactive). Also, in [13], the efflux inhibition (fraction of control) was -0.12 (inactive). Besides, the differentiation response in test [15] is -22.8% (inactive).

With `Cc1nc2sccn2c(=O)c1CCN1CCC(=C(c2ccc(F)cc2)c2ccc(F)cc2)CC1`, the percent of DMSO control GFP in test [1] is 101% (inactive). Also, the GFP response vs DMSO is 98.6% (inactive) in [2] and 121% (inactive) in test [4]. For the same compound, the percent response of DMSO control in test [3] is 105% (inactive). In addition, the GFP response, % of DMSO in [5] is 121% (inactive). In test [6], the double positive events came out at 61.2%. In addition, in test [6], the vesicle binding response is 217% (inactive). In addition, the inhibition in [7] was 2.29% (inactive); in test [10] it was -0.42% (inactive); in test [14], 2% (inactive). In addition, the superoxide response (% of plate) in test [8] was 86.3% (inactive). For the same compound, the aptamer binding inhibition in [9] is -2% (inactive). Also, the response in test [11] is -6.88% (inactive). Moreover, the binding (% of control) in test [12] is 109% (inactive). Besides, in test [13], the efflux inhibition (fraction of control) was 0.08 (inactive). The differentiation response in [15] is -4% (inactive).

For the compound `O=S(=O)(NCCCCCNS(=O)(=O)c1ccccc1)c1ccccc1`, in test [1], the percent of DMSO control GFP was 104% (inactive). Also, the GFP response vs DMSO was 105% (inactive) in test [2] and 92.3% (inactive) in test [4]. In test [3], the percent response of DMSO control was 95.9% (inactive). In [5], the GFP response, % of DMSO was 92.8% (inactive). The double positive events in [6] is 57.2%. Moreover, the vesicle binding response in [6] was 127% (inactive). In addition, the inhibition in [7] is -13.3% (inactive); in [10], 3.03% (inactive); in [14], 10% (inactive). Moreover, the superoxide response (% of plate) in test [8] is 104% (inactive). Besides, in test [9], the aptamer binding inhibition is -3% (inactive). The response in test [11] was 1.49% (inactive). For the same compound, the binding (% of control) in test [12] was 103% (inactive). Also, the efflux inhibition (fraction of control) in [13] is 0.56 (active). In addition, in test [15], the differentiation response was -11.5% (inactive).
